Test results from PubChem BioAssay AID2069 (Sanford-Burnham Center for Chemical Genomics, 2009).
Out of some 1,200 compounds screened, about 210 (18%) were called active. The list is a sample of the results. Unmarked numbers belong to inactive results. No stated cut-off is given here; in the data, active means inhibition above about 30%; inactive means the rest.

test: fluorescence readout artefact check – biochemical, HTRF, uHTS, artefact control for SUMOylation inhibitor project, confirmation (AID 2069); conditions: HTRF interference counterscreen, at 35 µM, hits give high values

Compound	inhibition
CCOc1cc2c(C#N)c(N3CCOCC3)nc(N)c2c(N)n1	51.2% (active)
COc1ccc(S(=O)(=O)C(C#N)c2nc3ccccc3nc2N2CCCC(C)C2)cc1 (stereo not drawn)	13.2%
COc1ccc(C(=O)Nc2nc3c(s2)Cc2cc(OC)ccc2-3)cc1	5.45%
Cc1ccc(/C=C2/SC(=S)N(c3ccc(S(=O)(=O)Nc4nccs4)cc3)C2=O)cc1	-9.3%
COc1ccc2c(c1)-c1nc(/N=C/c3cccc(OC)c3O)sc1CC2	1.05%
S=C(Nc1ccc2nsnc2c1)N1CCCCCC1	6.8%
O=C(/C=C/c1ccco1)Nc1cccc2cccnc12	2.9%
COc1ccc(-c2csc(CCN3N=C(C)CC3=O)n2)cc1	-4.6%
COCCCn1c(C(=O)N2CC(C)OC(C)C2)cc2c(=O)n3ccccc3nc21 (stereo not drawn)	46.4% (active)
CC1=NOC(=O)/C1=C\c1ccc(-c2cc(Cl)ccc2Cl)o1	11%
COc1ccc(C(=O)CSc2nnc(-c3ccco3)c(-c3ccco3)n2)cc1	-2.15%
N#Cc1c(-c2cccc(Br)c2)cc(-c2ccco2)[nH]c1=O	31.6% (active)
O=C1CC(N2CCOCC2)=NN1c1ccc([N+](=O)[O-])cc1	-12.8%
Cc1ccc(NC2=CC(=O)CC(c3ccco3)C2)c(N)c1 (stereo not drawn)	1%
COc1cccc(NC(=O)Nc2nnc(-c3ccccc3SCc3ccccc3)s2)c1	2.35%
Cc1ccc(S(=O)(=O)N2CCCCC2)cc1NC(=O)COC(=O)c1c(F)cccc1F	-11.4%
CCOc1cc(CNc2cccc3ccccc23)cc(Br)c1OCC(=O)NC(C)(C)C	12.7%
CC(=O)NC1C(=O)N(CCN2CCOCC2)c2ccc(Cl)cc21 (stereo not drawn)	25.8%
C[n+]1cccc2ccc3c(c21)OC(N)=C(C#N)C3c1ccccc1 (stereo not drawn)	-12.1%
CCOC(=O)N1CCN(C(=O)c2cccn3c(=O)c4cc(Cl)ccc4nc23)CC1	43.5% (active)

Compound	inhibition
O=C1C2C3C=CC(C3)C2C(=O)N1CNc1ccc(O)cc1 (stereo not drawn)	-8.05%
O=C(N/N=C/c1ccc(-c2cccc([N+](=O)[O-])c2)o1)c1ccccc1O	2.3%
Cc1cc(=O)[nH]c(-n2[nH]c(C)cc2=O)n1	-1.85%
CCOc1cccc2cc(-c3nnc(NCc4ccco4)s3)c(=O)oc12	26.9%
CCCCn1c(NC(=O)c2ccc(Br)o2)c(S(=O)(=O)c2ccccc2)c2nc3ccccc3nc21	1.65%
Cc1ccc(C(=O)Nc2nnc(CC(=O)N/N=C/c3ccc(O)c(O)c3)s2)cc1	-1%
Cc1c2c(=O)n(-c3nc4ccccc4s3)nc-2cc(O)n1Cc1ccccc1	-12.7%
COc1ccc(CCNC(=O)c2ccc3nc(-c4ccco4)c(-c4ccco4)nc3c2)cc1OC	13.3%
N#CC(c1nc2ccccc2nc1N1CCCC1)S(=O)(=O)c1ccccc1 (stereo not drawn)	1.75%
N#Cc1c(=O)c2nc(NCc3ccccc3)ncc2n2ccccc12	26%
O=C(O)/C=C/C(=O)Nc1ccc(O)cc1	-0.1%
CCOc1ccc(C=Nc2cccc3ncccc23)cc1	-2.35%
O=C(Cc1ccccc1)Nc1nnc(-c2ccco2)s1	13.9%
CCOCCCN1CN(Cc2ccco2)CNC1=S	39.1% (active)
O=C1C=C(Nc2ccccc2)c2ccccc2C1=O	-24.5%
CC1=NN(c2ccc(Br)cc2)C(=O)/C1=C/c1cccs1	-19.8%
NNc1nc2c(Cl)ccc(Cl)c2s1	-0.55%
S=c1[nH]nc(-c2cc(-c3ccccc3)n[nH]2)n1/N=C/c1cccc(Cl)c1	-8.55%
O=c1oc2cc(O)ccc2cc1-c1ccc(F)cc1	45.8% (active)
COc1ccc2oc(=O)c(C(=O)NCc3ccco3)cc2c1	48.4% (active)

Compound	inhibition
Cc1ccc(/C=c2\sc3nc(-c4ccco4)nn3c2=O)o1	-1.1%
O=C(CSc1ccc(Br)c2cccc(Cl)c12)Nc1ccc(S(=O)(=O)Nc2nccs2)cc1	-50.4%
Nc1c(N2CCCC2)cc(Cl)c2nonc12	22.4%
CCn1c(NC(=O)c2ccccc2)nc2ccccc21	1.3%
CC(=O)NC1C(=O)N(CCN2CCOCC2)c2ccc(Br)cc21 (stereo not drawn)	32.2% (active)
O=C(N/N=C/c1ccc(Cl)cc1)c1nc2ccc([N+](=O)[O-])cc2c(=O)[nH]1	8.95%
Cn1c(=O)n(C)c2cc(S(=O)(=O)NCCO)ccc21	-3.1%
O=C(N/N=C/c1ccc([N+](=O)[O-])o1)c1cc2c(ccc3ccccc32)o1	20.9%
CC(NC(=O)Nc1ccc(O)cc1)(C(F)(F)F)C(F)(F)F	1.45%
C[n+]1cccc2cccc([O-])c21	5.4%
CC1=C(C(=O)Nc2ccccc2)C(c2ccc(C)cc2)N=C(Nc2nc3ccccc3o2)N1 (stereo not drawn)	10.2%
COc1ccccc1NC(=O)c1sc2nc(-c3ccco3)ccc2c1N	26.8%
N#C/C(=C/c1ccc(-c2cc(C(=O)O)cc(C(=O)O)c2)o1)c1nc2ccccc2s1	13.9%
CC(=O)Nc1ccc2nc3ccccc3nc2c1	36.7% (active)
CC1=NN(c2ccccc2)C(=O)C1	7.95%
COc1cc2c(C#N)c(N3CCN(c4ccccc4OC)CC3)nc(N)c2c(N)n1	16.6%
O=C(Cc1cc(=O)[nH][nH]1)N/N=C/c1cccc2ccccc12	-6.95%
O=C(Cc1cccc2ccccc12)NN1C(=O)/C(=C\c2cccnc2)SC1=S	-7.8%
